Reference: PubChem BioAssay (NCI)
About 83,000 compounds went through this panel and 20% of them were active in at least one assay; those are over-represented in the sample as a whole.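 Single-concentration screen, 48 h exposure, 96-well plates. Endpoint: percent growth. Below 10 = active.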 A number with no mark means an inactive call. Activity calls are given as the source filed them.

Assays:
Test in all cases: NCI-60 one-dose screen, 48 h (100 = growth as untreated, 0 = no growth, -100 = all killed)
[1] = test system: NCI-H23 lung; conditions: 10 µM unless noted
[2] = test system: NCI-H226 lung; conditions: 10 µM unless noted
[3] = test system: NCI-H322M lung; conditions: 10 µM unless noted
[4] = test system: HOP-62 NSCLC; conditions: 10 µM unless noted
[5] = test system: NCI-H460 lung; conditions: 10 µM unless noted
[6] = test system: HOP-92 NSCLC; conditions: 10 µM unless noted
[7] = test system: NCI-H522 lung; conditions: 10 µM
[8] = test system: 786-0 renal; conditions: 10 µM unless noted
[9] = test system: COLO 205 colon; conditions: 10 µM unless noted
[10] = test system: DU-145 prostate; conditions: 10 µM unless noted
[11] = test system: K-562 leukemia; conditions: 10 µM unless noted
[12] = test system: MALME-3M melanoma; conditions: 10 µM unless noted
[13] = test system: MDA-MB-231 breast; conditions: 10 µM unless noted
[14] = test system: RXF 393 renal; conditions: 10 µM unless noted
[15] = test system: SF-268 CNS; conditions: 10 µM unless noted
[16] = test system: SF-295 CNS; conditions: 10 µM unless noted
[17] = test system: SF-539 CNS; conditions: 10 µM unless noted
[18] = test system: UACC-257 melanoma; conditions: 10 µM unless noted
[19] = test system: M14 melanoma; conditions: 10 µM unless noted

Compound `O=CN1N=C(c2ccc(Nc3ccnc4cc(Cl)ccc34)cc2)CC1c1ccc(Cl)cc1` (stereo unspecified) has a growth [1] of 39.2%, a growth [2] of 52.6% and a growth [3] of 44.1%. For the same compound, the growth [4] was 33.8%, the growth [5] was 6.99% (active) and the growth [6] was 49.5%. It also gave a growth [7] of 26.9%, a growth [8] of 27.9% and a growth [9] of 12.1%. For the same compound, the growth [10] was 10%, the growth [11] was 9.53% (active) and the growth [12] was 34.5%. It also gave a growth [13] of 31.2%, a growth [14] of 17.5% and a growth [15] of 34.9%. The growth [16] was -1.08% (active), the growth [17] was -0.113% (active) and the growth [18] was 77.7%. For the same compound, the growth [19] was 39.3%.

With `CCSc1nc(Nc2ccc(S(=O)(=O)Nc3ccon3)cc2)c(C#N)c(-c2cccc(Br)c2)n1` the growth [1] was 101%, the growth [2] was 77.2% and the growth [3] was 74.3%. For the same compound, the growth [4] was 93.9%, the growth [5] was 106% and the growth [6] was 90.2%. It also gave a growth [7] of 87.3%, a growth [8] of 94.8% and a growth [9] of 117%. It also gave a growth [10] of 112%, a growth [11] of 77.9% and a growth [12] of 105%. It also gave a growth [13] of 97%, a growth [14] of 94.7% and a growth [15] of 99.3%. The growth [16] was 82%, the growth [17] was 82.2% and the growth [18] was 115%. It also gave a growth [19] of 104%.

`CCOc1nc(-c2ccco2)n2nc(-c3ccco3)cc2n1` showed a growth [1] of 107%, a growth [2] of 92.4% and a growth [3] of 116%. The growth [4] was 118%, the growth [5] was 102% and the growth [6] was 92%. The growth [7] was 99.1%, the growth [8] was 103% and the growth [9] was 131%. The growth [10] was 118%, the growth [11] was 114% and the growth [12] was 122%. For the same compound, the growth [13] was 98%, the growth [14] was 98.4% and the growth [15] was 106%. The growth [16] was 98.3%, the growth [17] was 89.6% and the growth [18] was 116%. For the same compound, the growth [19] was 132%.

`COc1ccc2[nH]c(=O)c(CNc3ccc(Nc4nccc(-c5ccc(Cl)cc5)n4)cc3)cc2c1` was tested, and the growth [1] was 91.5%, the growth [2] was 91.7% and the growth [3] was 87.6%. For the same compound, the growth [4] was 102%, the growth [5] was 93.7% and the growth [6] was 87.1%. The growth [7] was 83.8%, the growth [8] was 98% and the growth [9] was 100%. The growth [10] was 84.8%, the growth [11] was 68.6% and the growth [12] was 97.7%. It also gave a growth [13] of 84.9%, a growth [14] of 101% and a growth [15] of 71.9%. For the same compound, the growth [16] was 110%, the growth [17] was 104% and the growth [19] was 111%.

For `BrC1CC(Br)c2c1c1c(c3c2C(Br)CC3Br)C(Br)CC1Br` (stereo unspecified), the growth [1] was 99.7%, the growth [2] was 101% and the growth [3] was 97.7%. The growth [4] was 103%, the growth [5] was 93.4% and the growth [6] was 89.9%. For the same compound, the growth [7] was 84.4%, the growth [8] was 116% and the growth [9] was 105%. For the same compound, the growth [10] was 115%, the growth [11] was 80.9% and the growth [12] was 95.7%. The growth [13] was 98.5%, the growth [14] was 80.3% and the growth [15] was 111%. It also gave a growth [16] of 103%, a growth [17] of 92% and a growth [18] of 105%. The growth [19] was 97.7%.

`Nc1nc(SCc2cccnc2)c2ncn(C3OC(CO)C(O)C3O)c2n1` (stereo unspecified) gave a growth [1] of 97.9%, a growth [2] of 94.9% and a growth [3] of 108%. For the same compound, the growth [4] was 85.7%, the growth [5] was 96.6% and the growth [6] was 78.1%. The growth [7] was 102%, the growth [8] was 103% and the growth [9] was 114%. It also gave a growth [10] of 113%, a growth [11] of 113% and a growth [12] of 92.4%. For the same compound, the growth [13] was 94.7%, the growth [14] was 101% and the growth [15] was 90.6%. It also gave a growth [16] of 99.1%, a growth [17] of 95.1% and a growth [18] of 92.7%. The growth [19] was 97.8%.

In the case of `CCN1CC2=C(Nc3nc(SC)[nH]c(=O)c3C2c2cc(OC)c(OC)c(OC)c2)/C(=C/c2cc(OC)c(OC)c(OC)c2)C1` (stereo unspecified), the growth [1] is reported as 99.2%, the growth [2] is reported as 98.5% and the growth [3] is reported as 95.2%. The growth [4] was 104%, the growth [5] was 106% and the growth [6] was 81.6%. It also gave a growth [7] of 81.2%, a growth [8] of 96.9% and a growth [9] of 113%. For the same compound, the growth [10] was 112%, the growth [11] was 90.9% and the growth [12] was 112%. The growth [13] was 104%, the growth [14] was 106% and the growth [15] was 110%. For the same compound, the growth [16] was 100%, the growth [17] was 104% and the growth [18] was 97%. It also gave a growth [19] of 114%.

With `O=C(CNc1ccc2c(c1)C(=O)c1ccccc1C2=O)Nc1ccc2c(c1)C(=O)c1ccccc1C2=O` the growth [1] was -70.5% (active), the growth [2] was -62% (active) and the growth [3] was -95.2% (active). The growth [4] was -86.5% (active), the growth [5] was -71.6% (active) and the growth [6] was -65.7% (active). The growth [7] was -96.2% (active), the growth [8] was -90.3% (active) and the growth [9] was -89% (active). For the same compound, the growth [10] was -100% (active), the growth [11] was -30.2% (active) and the growth [12] was -81.2% (active). For the same compound, the growth [13] was -27.7% (active), the growth [14] was -89.4% (active) and the growth [15] was -94.6% (active). The growth [16] was -89.4% (active), the growth [17] was -69.3% (active) and the growth [18] was -90.3% (active). The growth [19] was -79.3% (active).
